FAK inh – blocks human focal adhesion kinase activity. 97,000 tested, 0.84% active. inhibition, %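 (tested at 7 µM)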. biochemical FAK kinase activity assay. Q05397. AID 727; in the data active means inhibition above about 19%;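 further: 0% = DMSO and 100% = reference compound high control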
S1P2 antag – S1P2 (human) receptor antagonism. cell-based S1P2 antagonist assay, inhibition at 5 uM. O95136. AID 736. inhibition, % at 5 µM. 97,000 tested, 0.21% active; in the data active means inhibition above about 45%;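 further: CRE beta-lactamase reporter cells expressing human S1P2 stimulated with S1P; 0% = agonist at EC80 alone and 100% = agonist plus reference antagonist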
Target sequence (O95136 whole entry, looked up): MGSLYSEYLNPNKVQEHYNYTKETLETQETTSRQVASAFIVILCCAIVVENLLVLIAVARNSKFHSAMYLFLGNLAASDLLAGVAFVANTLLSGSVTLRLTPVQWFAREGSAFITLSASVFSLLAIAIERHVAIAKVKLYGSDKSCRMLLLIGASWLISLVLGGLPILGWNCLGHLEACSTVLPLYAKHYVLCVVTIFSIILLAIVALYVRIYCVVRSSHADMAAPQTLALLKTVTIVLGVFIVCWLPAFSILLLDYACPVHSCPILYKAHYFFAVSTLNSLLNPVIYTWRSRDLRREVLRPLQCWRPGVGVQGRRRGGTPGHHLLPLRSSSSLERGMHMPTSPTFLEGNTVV
GALR2 ag – agonists of human galanin receptor 2 (GALR2). GALR2-expressing cells, agonist activation read-out. activation, % (concentration not given with the values). 140,000 tested, 0.48% active; in the data active means activation above about 5%, passing the limit was not always enough;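 further: 0% = vehicle buffer wells and 100% = reference agonist at full effect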
Target sequence (O43603 whole entry, looked up): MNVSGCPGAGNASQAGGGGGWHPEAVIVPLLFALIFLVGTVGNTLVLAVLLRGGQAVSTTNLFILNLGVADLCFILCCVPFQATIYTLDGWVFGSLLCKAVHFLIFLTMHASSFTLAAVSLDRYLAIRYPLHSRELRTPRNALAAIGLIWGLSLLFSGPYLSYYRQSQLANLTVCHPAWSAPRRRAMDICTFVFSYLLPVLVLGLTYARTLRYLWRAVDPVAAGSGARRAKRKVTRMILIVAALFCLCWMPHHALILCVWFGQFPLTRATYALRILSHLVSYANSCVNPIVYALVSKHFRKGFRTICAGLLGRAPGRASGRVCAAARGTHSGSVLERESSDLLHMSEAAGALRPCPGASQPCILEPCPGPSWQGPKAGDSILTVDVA
sdo1 growth – sdo1-depleted yeast growth rescue; S. cerevisiae sdo1-depleted JHY4D growth rescue, OD600 30 h; active compounds read high; pdr5 snq2 efflux-pump mutant strain; z-score at 10 µM; 140,000 tested, 0.21% active; AID 817;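 active means z-score above 3 at both the 24 hr and the 30 hr optical density reads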;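 further: z-score against mean and SD of all compound wells on the same plate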
GALR2 antag – blocks the human galanin receptor 2; AID 828; inhibition, % at 4 µM; 140,000 tested, 0.39% active; GALR2-expressing cells, antagonist mode; O43603;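 further: cells stimulated with galanin 1-16 at roughly its EC80; 0% = agonist challenge control and 100% = basal control without agonist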
S1P2 agonist – activates the human S1P2 receptor. activation, % at 4.5 µM. 97,000 tested, 0.46% active. S1P2-expressing cell line, agonist reporter read-out; in the data active means activation above about 16%;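 further: 0% = vehicle low control and 100% = maximal reference agonist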
sdo1 rescue conf – SDO1-depleted yeast growth rescue confirmation; shares compounds with sdo1 growth; S. cerevisiae JHY4D (SDO1-depleted) growth rescue, OD600, 30 h; active compounds read high; efflux-deficient strain, SNQ2 and PDR5 mutated; OD recovery (test concentration not listed); 440 tested, 44% active; AID 949;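 active means yeast growth recovered at 30 hours, either rising with dose fitted slope above 0.001 or with average optical density gain above 0.07, some results past the limit were not filed as active; inactive means growth falling with dose or no effect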;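 further: gain in OD600 from 0 h to 30 h averaged across all seven doses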
GALR2 ant conf – confirmation of human galanin receptor 2 (GALR2) antagonists; 480 tested, 60% active; GALR2-expressing cells, antagonist mode, inhibition; inhibition, % at 4 µM; shares compounds with GALR2 antag;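 further: cells stimulated with galanin at about its EC80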
BLA inhib ctr – inhibits beta-lactamase reporter in GALR2 antagonist counterscreen | 480 tested, 36% active | shares compounds with GALR2 antag | CHO NFAT-BLA reporter, beta-lactamase FRET, thapsigargin-stimulated | inhibition, % at 4.2 µM | AID 867;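 active means inhibition above the mean inhibition across tested compounds plus 3 SD, cut at about 27% in these data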;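 further: 0% = 500 nM thapsigargin stimulated wells and 100% = unstimulated BSA only wells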
Starred values were filed as active, the others as inactive; x = no result shown. This is a sample that favours compounds with a hit; in the whole collection about 1.9% have one here. Unless noted, no stated cut-off is given here; in the data, active means inhibition above about 27%; inactive means the rest.

SMILES	FAK inh	S1P2 antag	GALR2 ag	sdo1 growth	GALR2 antag	S1P2 agonist	sdo1 rescue conf	others
Cc1cc(C)c2c(=O)[nH]c(=O)n(Cc3ccccc3)c2n1	1.4	6.4	-2.6	-1.15	-0.7	-1.2	x
COc1ccc(/C=C/C(=O)NCCCc2ccccc2)cc1OC	x	x	0.8	0.23	9.7	x	x
CN(c1ccccc1)c1nc(N)c(C#N)c(CC#N)c1C#N	x	x	0.4	1.42	-24.7	x	x
Cc1ccc(N2C(=N)/C(=C3/Nc4ccccc4S3)C(c3ccccc3)C2=O)cc1 (stereo not given)	x	x	-1.3	-2.01	-3.5	x	x
CC(=O)C(Sc1nc(N2CCOCC2)nc(N2CCOCC2)n1)C(=O)Nc1ccccc1 (stereo not given)	-1.8	-10.9	-1.4	-0.01	3.8	-1.7	x
c1cnc(N2CCSCC2)nc1	3.3	1.0	-1.6	8.91*	-25.5	-2.8	0.0519
CN(C)CCCNC(=S)N1CCn2c(nc3ccccc32)C1	x	x	-1.3	-0.31	-4.4	x	x
CCCCCOc1ccc(Br)cc1CSC(=N)N	x	x	0.4	-0.72	33.3*	x	x	GALR2 ant conf=37.7*;BLA inhib ctr=76.9*
Cc1ccc2nc(C(F)OC(F)(F)F)[nH]c2c1 (stereo not given)	2.8	-6.9	-1.7	12*	-4.7	-2.2	0.0413
CSc1nnc(-c2ccccc2)o1	-2.1	19.0	-2.4	0.61	-7.1	-4.1	x
COc1cc(/C=N/NC(=O)c2nc(C)cc(C)n2)ccc1O	-0.5	-10.1	-0.2	0.71	-7.2	-4.1	x
COc1ccc(/C=N\NC(=O)COc2ccc(Cl)cc2Cl)c(C(=O)O)c1OC	x	x	-1.8	2.5	9.3	x	0.0423
Cc1ccc(N(Cc2ccc(C(=O)NCCSc3ccccn3)cc2)S(C)(=O)=O)cc1C	x	x	-0.7	7.24*	-5.4	x	0.103*
COCCn1c(-c2ccc(OC)cc2)cnc1SCC(=O)Nc1cccc2ccccc12	2.6	-10.3	0.6	-1.41	-5.2	-3.5	x
NNC(=O)[C@@H]1C[C@@H]1c1ccccc1	x	x	1.9	0.07	-5.3	x	x
O=C(CN1CCOCC1)Nc1ncc(Cc2cccc(Cl)c2)s1	x	x	0.3	2.33	3.6	x	x
CCC1(C)Cc2ccccc2-c2nc(NCCCO)n(-c3ccccc3)c(=O)c21 (stereo not given)	15.2	14.7	-0.4	5.82*	-11.2	-5.3	0.074
FC(F)(F)c1nc(-c2ccncc2)ncc1-c1nnnn1-c1ccccc1	-1.4	24.0	-2.0	-0.15	-8.7	-9.7	x
Cc1ccc(-n2[nH]c(C)c(C=Nc3cc(C)ccn3)c2=O)cc1	-2.7	-2.4	0.6	9.38*	14.5	-7.2	0.0704*
O=c1cc(-c2ccccc2Cl)oc2cc(O)cc(O)c12	x	x	-2.5	-0.25	-1.4	x	x
Cc1occc1C(=O)NN1C(=O)C2C3CCC(O3)C2C1=O (stereo not given)	x	x	-2.7	-0.59	7.8	x	x
CC(=O)c1cc(C#N)c(SCc2ccccc2)nc1C	0.1	-16.3	-2.1	-0.94	-10.4	-0.9	x
CCCOC(=O)Nc1ccc(S(=O)(=O)Nn2cnnc2)cc1	-2.5	-13.4	-2.8	0.43	-3.7	0.7	x
CCCCOC(=O)Nc1ccc(S(=O)(=O)Nn2cnnc2)cc1	x	x	-1.6	3.74*	9.4	x	0.115*
O=C(CSc1nnc(-c2ccco2)o1)c1ccccc1	2.1	2.6	-1.7	1.23	2.5	-0.8	0.035
SMILES	FAK inh	S1P2 antag	GALR2 ag	sdo1 growth	GALR2 antag	S1P2 agonist	sdo1 rescue conf	others
CCOC(=O)C(O)(NC(=O)c1cccnc1)C(F)(F)F (stereo not given)	-6.7	-8.6	-1.3	8.05*	1.5	-5.9	0.0927*
COc1ccc(C(=O)N=c2nc3ccccn3s2)cc1	x	x	-1.8	1.94	23.6	x	0.0855*
Nn1c(SCC(=O)Nc2ccc(F)c(F)c2)nnc1C1CCCCC1	-11.6	8.5	-0.9	0.33	7.9	-6.1	x
COc1ccc(-c2ccc3c(N)c(C(=O)c4cccc(OC)c4)sc3n2)cc1	0.3	17.7	-2.7	-0.31	29.4*	-7.6	x	GALR2 ant conf=20.3;BLA inhib ctr=23.3
CCOc1cc(NC(=O)c2ccco2)c(OCC)cc1NC(=O)c1cc(OC)c(OC)c(OC)c1	1.0	-29.1	-2.4	1.25	-9.9	10.5	0.0685
CCC(C)N1CC(O)=C(c2nc3ccccc3[nH]2)C1=N (stereo not given)	2.8	10.1	-0.3	0.67	1.5	0.0	x
COC(=O)C1=C(C)NC(C)=C(C(=O)OC)C1c1ccc(OC(=O)c2ccco2)cc1	-2.0	8.1	1.1	10.3*	-1.9	-5.4	0.079*
Cc1cc(C(=O)Cn2ncc(Cl)c(Cl)c2=O)c(C)n1CC(F)(F)F	x	x	0.2	0.43	19.6	x	x
O=C(N/N=C/c1cccc([N+](=O)[O-])c1)c1cc2ccccc2o1	x	x	-0.4	-0.68	6.5	x	x
CCCc1nc2ccccc2c(=O)n1N	-2.4	-8.5	-0.1	3.65*	-8.0	-3.0	0.0581
COc1ccc(Nc2ccc3nnc(-c4ccc(Br)cc4)n3n2)cc1	-4.5	18.7	1.7	-0.04	-0.2	-11.1	x
COC(=O)CSc1nc2ccccc2nc1SCC(=O)OC	2.6	-2.6	-1.1	-0.98	-3.6	-1.9	x
CC(=O)Nc1ccc(Nc2ncnc3c2cnn3-c2cccc(C)c2)cc1	1.7	-7.1	-1.3	0.68	2.7	-7.3	x
CCCS(=O)(=O)N1CCN(S(=O)(=O)c2ccccc2)CC1	0.0	-4.2	0.2	0.6	1.4	-2.9	x
CN1CCN(c2ccc(Cl)cc2NC(=O)c2ccc(S(=O)(=O)N(C)C)cc2)CC1	-0.6	-26.6	-0.3	4.3*	12.0	1.0	0.0452
S=C(NCc1ccco1)N/N=C/c1ccc(Cl)cc1	x	x	0.1	8.39*	-10.3	x	0.0788*
CN(C)CCNC(=O)c1coc(=O)c(Br)c1	-4.2	-4.8	-3.6	12.9*	-3.2	-7.5	0.0531
O=C1COc2ccc(C(=O)COC(=O)c3ccc4ccccc4n3)cc2N1	5.5	-13.0	0.2	1.69	6.1	-7.8	0.0985*
CC(=O)N(c1c(C)n(C)n(-c2ccccc2)c1=O)C1(C(=O)NC2CCCC2)CCCCC1	x	x	0.1	10.8*	-1.4	x	0.0636*
CC(C)CCNC(=O)C(c1ccncc1)N(Cc1cccs1)C(=O)Cn1nnc(-c2ccc(F)cc2)n1 (stereo not given)	0.0	5.2	-1.0	-0.08	4.8	-7.4	x
Cc1ccc(C(=O)NCc2ccco2)cc1S(=O)(=O)Nc1cccc(Cl)c1	-0.8	2.8	-2.8	0.38	-5.3	-1.5	x
